Rows were chosen to be rich in hits. Some 8.9% of all compounds tested hit in one or more screens of this group.
SW480 rerep: DNA re-replication induction in SW480 cells; SW480 DNA re-replication, Hoechst DNA content imaging, 48 h; Potency, µM (series often up to 46.1 µM), usual class: activators; 340,000 tested, 1.8% active; note: nearly all actives have a fitted effect of over 55% in size
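Hoechst fluorescence of nuclei (405 nm excitation, 500-530 nm emission) measured by plate-scanning imager after 48 hr compound exposure at 37 C; re-replication scored as increased number of nuclei with elevated intensity.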
KB-3-1 tox: kills parental KB-3-1 adenocarcinoma cells; KB-3-1 viability, CellTiter-Glo ATP luminescence, 72 h; 400,000 tested, 1.4% active; Potency, µM (top dose mostly 46.1 µM), most hits filed as cytotoxic; AID 1347075; note: nearly all actives have a fitted effect of over 60% in size
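KB-3-1 parental drug-naive adenocarcinoma cells in DMEM/10% FBS, incubated 72 h at 37 C with pin-transferred compounds across a concentration series. Viability by CellTiter-Glo luminescence; concentration-response curves fitted after normalization.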
D3 ag: activates the human D3 dopamine receptor | max activation, % | 410,000 tested, 0.58% active | D3R DiscoveRx beta-arrestin cells, luminescence, 90 min | AID 652048 | P35462; in the data active = max activation above about 30%
Target sequence (P35462 whole entry, looked up): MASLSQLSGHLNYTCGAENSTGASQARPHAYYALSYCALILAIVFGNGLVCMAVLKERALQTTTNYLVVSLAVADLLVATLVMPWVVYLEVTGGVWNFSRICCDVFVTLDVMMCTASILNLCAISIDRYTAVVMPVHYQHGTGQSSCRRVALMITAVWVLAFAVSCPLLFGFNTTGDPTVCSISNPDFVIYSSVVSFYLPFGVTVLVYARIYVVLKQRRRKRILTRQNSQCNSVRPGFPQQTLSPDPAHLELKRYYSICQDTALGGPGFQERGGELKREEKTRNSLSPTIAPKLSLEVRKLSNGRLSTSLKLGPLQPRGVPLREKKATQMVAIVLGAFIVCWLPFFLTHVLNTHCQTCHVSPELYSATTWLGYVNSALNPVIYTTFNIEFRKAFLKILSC
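Agonist-mode cell screen: cells plated at 1500/well and incubated overnight at 37 °C, then exposed to library compounds for 90 min at 37 °C. Detection reagent was added for 30–60 min at room temperature, and luminescence was read.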
DRD3 antagonist: D3 dopamine receptor (human) antagonism | D3R cells, DiscoveRx beta-arrestin luminescence, antagonist mode; active compounds read low | max response, negative = inhibition, % | 360,000 tested, 2.5% active | P35462 | AID 652054; in the data active = max response below about -50%; inconclusive = no clear call, values can overlap the other calls
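Cells plated overnight at 1500 cells/well, then exposed to library compounds with dopamine controls for 90 minutes at 37 degrees C. DiscoveRx reagent added for 30–60 minutes at room temperature; luminescence read, quantitative HTS format.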
MCF10A rereplic: inducers of DNA re-replication in MCF 10A breast cells; MCF 10A DNA re-replication, Hoechst nuclear intensity, 48 h; Potency, µM (top dose mostly 46.1 µM), most hits filed as activators; 350,000 tested, 2.9% active; AID 624296; note: nearly all actives have a fitted effect of over 50% in size
KB-V1 cytotox: KB-V1 MDR subline cytotoxicity; KB-V1 MDR cells viability, CellTiter-Glo, 72 h; Potency, µM (doses to about 46.1 µM), usual class: cytotoxic; 400,000 tested, 3.4% active; AID 1347076; note: nearly all actives have a fitted effect of over 60% in size
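qHTS viability screen in drug-selected KB-V1 MDR cells: 72 h compound treatment at 37 degrees C, ATP luminescence end point.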
Of the large screens only hits and unclear results are named; the others gave an inactive call. Unless noted, calls come from the whole dose curve; as a rule, active = well fitted curve in the direction sought with a large enough effect; inconclusive = small, poorly fitted or top-dose-only effect, or another doubt; inactive = no such curve, though single readings can be large; an effect the other way counts as inactive or inconclusive.

O=C(CSc1oc(-c2ccccc2)nc1S(=O)(=O)c1ccc(Br)cc1)c1ccccc1	KB-3-1 tox inconclusive (no result: SW480 rerep, DRD3 antagonist, MCF10A rereplic)
O=c1cc(CCl)nc(Cc2c(Cl)cccc2Cl)[nH]1	SW480 rerep inconclusive, KB-3-1 tox inconclusive, MCF10A rereplic 18µM, KB-V1 cytotox inconclusive
COC(=O)c1ccc(OCCCCN2CC(C)OC(C)C2)cc1 (centres undefined)	DRD3 antagonist -75, KB-V1 cytotox inconclusive
Nc1cccc(-c2cn3ccsc3n2)c1	none (no result: SW480 rerep, KB-3-1 tox, DRD3 antagonist, MCF10A rereplic, KB-V1 cytotox)
O=C(NC1CCCCCC1)c1c(O)nc2sccn2c1=O	KB-3-1 tox inconclusive, KB-V1 cytotox 14.6µM
Cc1ccc(NC(=O)COc2ccc(N(C)C(=O)C(C)(C)C)cc2)cc1S(=O)(=O)N1CCCCC1	KB-3-1 tox 16.4µM, KB-V1 cytotox 18.4µM
CCOc1ccccc1C(=O)Nc1ccc(-n2nncc2-c2ccccc2)cc1	none (no result: SW480 rerep, DRD3 antagonist, MCF10A rereplic)
Cc1cc(C(F)F)n2ncc(C(=O)NC3CCCCCC3)c2n1	DRD3 antagonist -52.4
COc1ccc(NS(=O)(=O)c2cc([N+](=O)[O-])ccc2N/N=C/c2c(C)[nH]c3ccccc23)cc1	MCF10A rereplic 9.2µM
Cc1ccc(S(=O)(=O)N(CC(=O)Nc2cccnc2)c2cccc([N+](=O)[O-])c2)cc1	SW480 rerep inconclusive, MCF10A rereplic 23µM (no result: KB-3-1 tox, KB-V1 cytotox)
CN1CCN(C(c2ccc(Cl)cc2Cl)c2sc3nc(-c4ccco4)nn3c2O)CC1 (centres undefined)	none (no result: SW480 rerep, DRD3 antagonist, MCF10A rereplic)
O=c1c2ccccc2nc(COc2ccccc2)n1/N=C/c1cc([N+](=O)[O-])ccc1O	KB-3-1 tox inconclusive, KB-V1 cytotox 7.31µM
COc1ccc(S(=O)(=O)N2CCC(NC(=O)OCc3c(Cl)cccc3Cl)CC2)cc1	MCF10A rereplic inconclusive, KB-V1 cytotox 8.2µM
Cc1cccc(C(=O)Nc2cccc(C(=O)OCc3cc(=O)n4c5c(sc4n3)CCCC5)c2)c1	none (no result: SW480 rerep, KB-3-1 tox, DRD3 antagonist, MCF10A rereplic, KB-V1 cytotox)
CCOC(=O)C1CCCN(C(=O)/C=C/c2ccccc2[N+](=O)[O-])C1 (centres undefined)	none
CCCOc1ccc(NC(=O)C2CC(=O)N/C(=N/N=C(C)/C=C/c3ccc(N(C)C)cc3)S2)cc1 (centres undefined)	SW480 rerep 18µM, KB-3-1 tox inconclusive, MCF10A rereplic 5.2µM, KB-V1 cytotox 16µM
CN(C(=O)CSc1nc2ccccc2[nH]1)c1ccc(F)cc1	none (no result: SW480 rerep, DRD3 antagonist, MCF10A rereplic)
O=C(Cn1c(=O)oc2cc(S(=O)(=O)N3CCCCC3)ccc21)Nc1cccc(Cl)c1	none (no result: SW480 rerep, DRD3 antagonist, MCF10A rereplic)
CC(C)c1c(C(=O)N/N=C/c2ccc(OCc3ccc(F)cc3)cc2)nnn1-c1nonc1N	none
C/C(=N\N=C1\NC(=O)C(Cc2ccccc2)S1)c1ccccc1 (centres undefined)	MCF10A rereplic inconclusive
NCCNC(=O)c1ncsc1-c1cccc(F)c1	DRD3 antagonist -52.4
C[C@H](NC(=O)c1nc[nH]c1C(=O)NCc1ccc(CNC(=O)OC(C)(C)C)cc1)c1ccccc1	KB-3-1 tox inconclusive, MCF10A rereplic 14.6µM, KB-V1 cytotox inconclusive
C=CC[n+]1ccnc2ccccc21	none (no result: SW480 rerep, D3 ag, DRD3 antagonist, MCF10A rereplic)
O=C1CCCN1c1cc(Cl)cc(Cl)c1	DRD3 antagonist -55
O=C(c1ccc(Br)s1)N1CCN(C/C=C/c2ccccc2)CC1	DRD3 antagonist -75, KB-V1 cytotox 15µM
Cc1ccccc1CN(CC(=O)Nc1cccc([N+](=O)[O-])c1)S(=O)(=O)c1ccc(Cl)cc1	SW480 rerep inconclusive, KB-V1 cytotox 5.8µM
CC(=O)Nn1c(COc2ccccc2C)nc2ccccc2c1=O	none
CCCCOc1cccc(C(=O)Nc2cc3nn(-c4ccc(F)cc4)nc3cc2C)c1	none (no result: SW480 rerep, DRD3 antagonist, MCF10A rereplic)
O=C1C(Cl)=C(Nc2cccc(O)c2)C(=O)N1Cc1ccccc1	MCF10A rereplic inconclusive
Cc1cccc(C)c1NC(=O)CN(C)c1ccc(C(F)(F)F)cn1	SW480 rerep 11.6µM
CCc1n[nH]c(=S)n1/N=C/c1cc(Br)c(O)c(OC)c1	KB-V1 cytotox inconclusive
CCOC(=O)C1CCN(C/C=C/c2ccccc2OC)CC1	DRD3 antagonist -68
CC(=O)c1ccc(NC(=O)Cn2c(=O)c3cccn3c3ccccc32)cc1	none (no result: SW480 rerep, KB-3-1 tox, DRD3 antagonist, MCF10A rereplic, KB-V1 cytotox)
O=S(=O)(c1ccc(Cl)c(F)c1)N1CCC(c2nc(-c3ccncc3)no2)CC1	KB-V1 cytotox 20.6µM
COC(=O)c1sc(=S)n(-c2ccccc2OC)c1N	none
CCCN(c1ccccc1F)S(=O)(=O)c1cc(-c2cc(C)no2)ccc1C	none (no result: SW480 rerep, KB-3-1 tox, DRD3 antagonist, MCF10A rereplic, KB-V1 cytotox)
CCN1CCN(C(=O)/C=C/c2ccc(C)cc2)CC1	none
Cc1ccccc1C(=O)Nc1ccccc1N1CCN(C(=O)c2ccccc2)CC1	none
COC(=O)c1ccc(NC(=O)CSc2nccn2Cc2ccc(Cl)cc2)cc1	none (no result: SW480 rerep, KB-3-1 tox, DRD3 antagonist, MCF10A rereplic, KB-V1 cytotox)
O=C(CSc1nnc(-c2ccccc2Br)n1-c1ccccc1)c1ccc(F)cc1	KB-3-1 tox inconclusive, KB-V1 cytotox 18.4µM (no result: SW480 rerep, DRD3 antagonist, MCF10A rereplic)
COc1ccccc1C1Nc2c(sc3nc(C)cc(C)c23)C(=O)N1c1ccccc1 (centres undefined)	none (no result: SW480 rerep, KB-3-1 tox, DRD3 antagonist, MCF10A rereplic, KB-V1 cytotox)
COc1cc(/C=C/C(=O)N2CCN(CC(=O)N3CCCC3)CC2)cc(OC)c1OC	none (no result: KB-3-1 tox, DRD3 antagonist, KB-V1 cytotox)
CCN(CC)CCNC(=O)c1c(C)oc2ncnc(N3CCOCC3)c12	none (no result: SW480 rerep, KB-3-1 tox, DRD3 antagonist, MCF10A rereplic, KB-V1 cytotox)
Cc1ccc(S(=O)(=O)N2CCOCC2)cc1C(=O)OCC(=O)N1CCCCC1	KB-V1 cytotox 18.4µM
CCOC(=O)C(=CNc1ccc2c(c1)c1ccccc1n2CC)C(=O)OCC	SW480 rerep inconclusive, D3 ag 66, MCF10A rereplic inconclusive
CCC(=O)Nc1nc2ccccc2n1CCN(CC)CC	none
COc1ccc([C@@H]2C[C@@H](c3ccccc3)Oc3cc(OC)c(OC)c(OC)c32)cc1	MCF10A rereplic 1.2µM, KB-V1 cytotox inconclusive
Clc1ccc(-n2nnnc2Sc2ncnc3sccc23)cc1	SW480 rerep 6.5µM, KB-3-1 tox inconclusive, MCF10A rereplic 10µM, KB-V1 cytotox inconclusive
CCOCCCn1c(=N)c(C(=O)NC2CCCCC2)cc2c(=O)n3ccccc3nc21	none (no result: SW480 rerep, DRD3 antagonist, MCF10A rereplic)
